In experiment [1] the target is ATP-dependent translocase ABCB1 (Homo sapiens) (UniProt P08183). Put plainly: P-glycoprotein substrate transport blockade – cell-based (AID 377; in the data active = fluorescence slope change above about 50%). Particulars: MDR1-expressing cells, fluorescent substrate accumulation slope; stronger effect = higher value; concentration not given here.
The nature of experiment [2]: blockers of polyQ-driven CASP3 activation – cell-based (AID 1583). Particulars: polyglutamine-induced caspase-3 activation, cell assay; stronger effect = higher value;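 tested at 10 µM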.
A short description of experiment [3]: restoration of touch response, mutant HTT neurons – whole organism, C. elegans mechanosensory neurons, N-terminal huntingtin (AID 1599). Particulars: C. elegans polyQ-huntingtin mechanosensory neurons, stronger effect = higher value.
Experiment [4] in a line: glutamate transport activators, MN-1 cells, MN-1 cell line (AID 1612).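 Note: tested at 1 µM final; 0% = mean of DMSO vehicle wells on each plate; positive means more glutamate uptake than control and negative means less.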 The conditions noted are these: MN-1 motor neuron cells, stronger effect = higher value.
Experiment [5] can be described thus: GFP-Q80 aggregate reduction, neuronal-like cells, cell-based, NGF-treated PC12, GFPQ80 (AID 1614).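 Note: lower means fewer inclusions and 0 means no inclusions at all.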 The conditions noted are these: PC12 NGF-treated GFP-polyQ80 inclusion reduction.
Experiment [6] can be described thus: 75Q-TubH aggregate inhibition, S. cerevisiae, yeast (AID 1616). Particulars: S. cerevisiae 75Q-TubH polyglutamine aggregation suppression; stronger effect = higher value.
The nature of experiment [7]: compounds altering viability of human ES cells (AID 493140; call rule not given here;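 note: cells exposed to compounds for four days before counting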). The conditions noted are these: human embryonic stem cell survival screen; stronger effect = higher value.
Experiment [8] can be described thus: modulation of C. elegans fzo-1 (AID 1259413; call rule not given here;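 note: fzo-1 mutant C. elegans worms in liquid wells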). The conditions noted are these: C. elegans fzo-1 modulator screen, mean read-out; stronger effect = higher value.
The test system of a further experiment is F380Y. Put plainly: BK channel mutant inhibitors and activators – cell-based, U2OS BacMam, thallium flux, beta subunits, selectivity assay, profiling panel (AID 1259406).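 Note: initial slope of Thallos dye fluorescence rise after thallium is added; log ratio against the mean of 0.3% DMSO vehicle wells on the same plate.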 The conditions noted are these: U2OS BacMam BK variants, at 30 µM.
The test system of the next experiment is F380Y/beta1. The experiment is described as above. Particulars: U2OS BacMam BK variants, at 30 µM.
The test system of a further experiment is F380Y/beta2Delta. The experiment is described as above. Particulars: U2OS BacMam BK variants, at 30 µM.
A further experiment relates to R275C. The experiment is described as above. Particulars: U2OS BacMam BK variants, at 30 µM.
For another experiment, the system named is R275C/beta1. The experiment is described as above. Particulars: U2OS BacMam BK variants, at 30 µM.
In a further experiment the test system is R275C/beta2Delta. Described as above. The conditions noted are these: U2OS BacMam BK variants, at 30 µM.
The test system of the next experiment is R275C/Slo1WT/beta2. Described as above. The conditions noted are these: U2OS BacMam BK variants, at 30 µM.
Experiment [9] can be described thus: compounds altering circadian rhythm period length – cell-based, LOPAC library, luminescence reporter (AID 2774; call rule not given here;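 note: values are relative to mean of DMSO wells on each plate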). The conditions noted are these: circadian reporter cells, at 7 µM, actives lie on both sides.
In experiment [10] the test system is Hepatitis C virus NS3 helicase. Briefly: blockers of NS3h binding to ssDNA – biochemical, fluorescence polarization, LOPAC1280 library, primary screen (AID 687035; in the data active = inhibition above about 37%). Particulars: Purified HCV NS3 helicase, Cy5-dT15 ssDNA binding fluorescence polarization; stronger effect = higher value; concentration not given here.
Experiment [11] is described as follows: compounds altering Cy5-DNA-NS3h complex signal – biochemical, LOPAC1280, artefact control for HCV NS3 helicase inhibitor project (AID 687037; call rule not given here). The conditions noted are these: Cy5-DNA-NS3h complex fluorescence interference counterscreen.
Experiment [12] in a line: blockers of cellular phospholipid synthesis – cell-based, LOPAC library, screen 4, primary screen (AID 1347384; call rule not given here). Particulars: animal cells, phospholipid biosynthesis inhibition screen; at 10 µM.
Experiment [13] deals with Aerobactin synthetase IucA (Klebsiella pneumoniae, hypervirulent). Put plainly: biochemical IucA inhibition screen of LOPAC library by absorbance (AID 1346212; call rule not given here;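 note: 100% = no compound wells and 0% = no enzyme wells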). Particulars: IucA enzyme assay, absorbance (OD) readout; stronger effect = lower value;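 tested at 8 µM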.

Where “and” joins values, the source holds several entries; their conditions need not be identical. Identical values can stand only once. Results filed as inconclusive are left out. For part of these data: Entries with a potency or affinity are not part of this list. Calls of active or inactive are those of the source.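 Rule for the calls, unless noted: active = thallium flux through the channel raised or lowered by more than 3 SD from vehicle-only wells, actives on both sides; inactive = the rest.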

ATP-dependent translocase ABCB1 (Homo sapiens), sequence (P08183 whole entry, looked up): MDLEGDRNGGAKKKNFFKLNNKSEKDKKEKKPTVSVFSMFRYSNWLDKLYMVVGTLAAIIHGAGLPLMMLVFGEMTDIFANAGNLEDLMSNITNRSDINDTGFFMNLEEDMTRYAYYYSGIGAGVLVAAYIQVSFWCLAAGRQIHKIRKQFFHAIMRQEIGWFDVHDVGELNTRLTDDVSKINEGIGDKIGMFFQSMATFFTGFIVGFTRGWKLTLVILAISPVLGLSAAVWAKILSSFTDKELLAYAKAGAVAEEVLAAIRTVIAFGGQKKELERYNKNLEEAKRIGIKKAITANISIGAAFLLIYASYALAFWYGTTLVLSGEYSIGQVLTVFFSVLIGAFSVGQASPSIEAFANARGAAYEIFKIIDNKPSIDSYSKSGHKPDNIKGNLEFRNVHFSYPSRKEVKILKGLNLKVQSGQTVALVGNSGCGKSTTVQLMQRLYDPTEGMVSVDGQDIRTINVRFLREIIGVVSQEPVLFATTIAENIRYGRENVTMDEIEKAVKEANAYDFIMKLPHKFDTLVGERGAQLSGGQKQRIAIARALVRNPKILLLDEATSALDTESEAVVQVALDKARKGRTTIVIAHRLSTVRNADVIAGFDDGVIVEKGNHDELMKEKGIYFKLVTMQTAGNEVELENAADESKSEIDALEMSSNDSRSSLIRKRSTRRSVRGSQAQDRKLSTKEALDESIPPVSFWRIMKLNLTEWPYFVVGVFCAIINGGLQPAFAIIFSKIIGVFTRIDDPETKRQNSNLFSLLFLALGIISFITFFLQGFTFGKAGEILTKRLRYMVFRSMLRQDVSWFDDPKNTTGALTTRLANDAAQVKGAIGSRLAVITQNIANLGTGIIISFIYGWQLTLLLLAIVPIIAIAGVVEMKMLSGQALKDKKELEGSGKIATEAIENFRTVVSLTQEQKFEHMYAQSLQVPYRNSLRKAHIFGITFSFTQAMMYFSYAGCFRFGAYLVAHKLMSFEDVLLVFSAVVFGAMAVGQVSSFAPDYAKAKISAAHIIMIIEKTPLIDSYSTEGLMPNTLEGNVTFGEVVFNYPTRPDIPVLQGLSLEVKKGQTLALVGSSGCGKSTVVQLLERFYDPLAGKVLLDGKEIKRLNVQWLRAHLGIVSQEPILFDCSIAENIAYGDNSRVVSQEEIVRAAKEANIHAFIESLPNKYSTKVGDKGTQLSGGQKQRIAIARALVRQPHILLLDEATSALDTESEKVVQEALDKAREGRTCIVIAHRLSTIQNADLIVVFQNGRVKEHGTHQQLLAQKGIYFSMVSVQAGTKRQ

Consider `CN(C)[C@@H]1C(=O)C(C(N)=O)=C(O)[C@@]2(O)C(=O)C3=C(O)c4c(O)cccc4[C@@](C)(O)[C@H]3[C@H](O)[C@@H]12`, for which, in [1], the fluorescence slope change is 60.8% (active). Moreover, in [2], the inhibition was -0.04%. For the same compound, the rescue above control in experiment [3] was -1.64. For the same compound, the glutamate uptake change in experiment [4] was -6.56%. Further, the inclusion score in experiment [5] worked out at 1. The same compound gave an aggregation suppression score in experiment [6] of 0.502. Further, in experiment [7], the survival is 14.3 (inactive). In addition, the mean signal in [8] was 260 (inactive). Further, the log fold change Tl+ flux was 0.018 (inactive) with F380Y; 0.0522 (inactive) in the experiment with F380Y/beta1; -0.0529 (inactive) with F380Y/beta2Delta; -0.057 (inactive) in the experiment on R275C; 0.0468 (inactive) in the experiment with R275C/beta1; -0.0649 (inactive) in the experiment on R275C/beta2Delta. For the same compound, the log fold change Tl+ flux in the experiment on R275C/Slo1WT/beta2 was -0.0058 (inactive).
Consider `CCC1(c2ccc(N)cc2)CCC(=O)NC1=O` (centres undefined), for which the inhibition is 22.4% in experiment [2] and -3% (inactive) in experiment [10]. Besides, in experiment [3], the rescue above control stood at 12.8. In addition, in experiment [4], the glutamate uptake change turned out to be 15.1%. In [5], this compound displayed an inclusion score of 2. Further, the aggregation suppression score in experiment [6] was determined as 1.06. In experiment [9], the period change was 0.015 h (inactive). Moreover, the survival in [7] is 19.8 (inactive). Also, the fluorescence ratio (interference) in experiment [11] was 1 (inactive). Also, the mean signal in experiment [8] is 262 (inactive). Also, the compound was classed as inactive in [12]. Further, the log fold change Tl+ flux with F380Y is 0.023 (inactive); in the experiment with F380Y/beta1, -0.0309 (inactive); with F380Y/beta2Delta, -0.00163 (inactive); with R275C, 0.0191 (inactive); with R275C/beta1 it was -0.00575 (inactive); in the experiment with R275C/beta2Delta, -0.0116 (inactive). Besides, the log fold change Tl+ flux in the experiment with R275C/Slo1WT/beta2 was 0.0134 (inactive).
On to `N[C@@H](Cc1ccc(N(CCCl)CCCl)cc1)C(=O)O`, for which the fluorescence slope change in [1] is 94.7% (active). The inhibition in experiment [2] is 9.42%. Moreover, in [3], the rescue above control is -0.78. The glutamate uptake change in experiment [4] stood at 15.9%. In experiment [6], the aggregation suppression score was 1.07. Further, in experiment [13], the remaining activity is 104% (inactive).
In the case of `CCC1(C2=NCCN2)Cc2ccccc2O1` (centres undefined), the period change in experiment [9] was 0.07 h (inactive). For the same compound, in experiment [10], the inhibition was -1% (inactive). The fluorescence ratio (interference) in experiment [11] is 1 (inactive). For the same compound, in experiment [13], the remaining activity is 82.2% (inactive). In experiment [12], the result was inactive.
On to `c1ccc2nc(N3CCNCC3)ccc2c1`, for which the fluorescence slope change in [1] is 25.1% (inactive). In addition, the inhibition in experiment [2] is -24.6%. The rescue above control in experiment [3] is -5.3. The glutamate uptake change in [4] was -14.6%. In experiment [5], this compound registered an inclusion score of 2. Further, in experiment [6], the aggregation suppression score was 1.33. For the same compound, in [9], the period change was -0.04 h (inactive). Moreover, in experiment [7], the survival was 8.75 (inactive). For the same compound, the remaining activity in experiment [13] was 114% (inactive).
Consider `COc1ccc(C(CN(C)C)C2(O)CCCCC2)cc1` (centres undefined), for which the inhibition in experiment [10] was -1% (inactive). Besides, the fluorescence ratio (interference) in experiment [11] was 1.1 (inactive). Moreover, the mean signal in [8] was 261 (inactive). In addition, in experiment [12], the call was inactive. The log fold change Tl+ flux was 0.00861 (inactive) in the experiment on F380Y; -0.0404 (inactive) in the experiment on F380Y/beta1; -0.0103 (inactive) in the experiment on F380Y/beta2Delta; -0.109 (inactive) in the experiment with R275C; 0.0103 (inactive) with R275C/beta1; -0.0272 (inactive) in the experiment with R275C/beta2Delta. In the experiment on R275C/Slo1WT/beta2, the log fold change Tl+ flux was 0.0327 (inactive).
As for `CC(NC(C)(C)C)C(=O)c1cccc(Cl)c1` (centres undefined), the fluorescence slope change in experiment [1] is 106% (active). The period change in experiment [9] was 0.18 h (inactive). The survival in [7] was 16.8 (inactive). In addition, in experiment [10], the inhibition was -1% (inactive). Besides, in [11], the fluorescence ratio (interference) is 1 (inactive). For the same compound, the mean signal in experiment [8] was 264 (inactive). Moreover, the remaining activity in experiment [13] is 118% (inactive). The result in experiment [12] was inactive. Also, the log fold change Tl+ flux with F380Y was 0.0198 (inactive) and -0.0218 (inactive); in the experiment on F380Y/beta1, -0.0211 (inactive) and 0.0228 (inactive); in the experiment with F380Y/beta2Delta, -0.0525 (inactive) and 0.0137 (inactive); in the experiment with R275C, -0.059 (inactive) and 0.00561 (inactive); in the experiment on R275C/beta1, -0.0389 (inactive) and 0.036 (inactive); in the experiment on R275C/beta2Delta, -0.014 (inactive) and 0.0171 (inactive). The log fold change Tl+ flux with R275C/Slo1WT/beta2 was -0.0516 (inactive) and 0.0164 (inactive).
On to `Cc1ncc(CNC(=O)N(CCCl)N=O)c(N)n1`, for which the period change in experiment [9] was -0.065 h (inactive). The inhibition in [10] was 2% (inactive). Moreover, the fluorescence ratio (interference) in [11] was 1 (inactive). In addition, the remaining activity in [13] is 113% (inactive). Moreover, the call in experiment [12] was inactive.

As a reminder, the inhibition is the change of the read-out against control, counted positive when it falls. The remaining activity is the signal under treatment as a percentage of the control signal.
